Assay results as given in PubChem BioAssay.
Active and inactive are the calls of the source. Unless noted, how the calls were made is not given here.

What was measured:
[1] = HepG2 liver cancer cell viability effects, profiling panel, resazurin fluorescence, 24 h, PK04 Diversity Set (AID 1172); details: higher = more signal; further: test concentration not given here
[2] = basal S. cerevisiae growth modulation, no modifier, primary screen, OD600, strain BY4716, 24 h, basal condition (AID 1173); details: OD600, 24 h, higher = more signal, called active from +8 up or from −8 down
[3] = MM1S myeloma cell viability, profiling panel, resazurin fluorescence, basal, 24 h, PK04 Diversity Set (AID 1174); details: higher = more signal, called active from +8 up or from −8 down;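 further: MM1S multiple myeloma cell line; test concentration not given here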
[4] = target: Dihydroorotate dehydrogenase (quinone), mitochondrial (Plasmodium falciparum (isolate 3D7)) (UniProt Q08210); assay: PfDHODH enzyme inhibitors, primary screen, biochemical, C-terminal His tag, absorbance 600 nm (AID 1175); details: DCIP absorbance 600 nm, higher = more signal, called active from +8 up or from −8 down;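 further: recombinant parasite enzyme with a five histidine tag at its C terminus; test concentration not given here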
Chain of Dihydroorotate dehydrogenase (quinone), mitochondrial (Plasmodium falciparum (isolate 3D7)) (Q08210 whole entry, looked up): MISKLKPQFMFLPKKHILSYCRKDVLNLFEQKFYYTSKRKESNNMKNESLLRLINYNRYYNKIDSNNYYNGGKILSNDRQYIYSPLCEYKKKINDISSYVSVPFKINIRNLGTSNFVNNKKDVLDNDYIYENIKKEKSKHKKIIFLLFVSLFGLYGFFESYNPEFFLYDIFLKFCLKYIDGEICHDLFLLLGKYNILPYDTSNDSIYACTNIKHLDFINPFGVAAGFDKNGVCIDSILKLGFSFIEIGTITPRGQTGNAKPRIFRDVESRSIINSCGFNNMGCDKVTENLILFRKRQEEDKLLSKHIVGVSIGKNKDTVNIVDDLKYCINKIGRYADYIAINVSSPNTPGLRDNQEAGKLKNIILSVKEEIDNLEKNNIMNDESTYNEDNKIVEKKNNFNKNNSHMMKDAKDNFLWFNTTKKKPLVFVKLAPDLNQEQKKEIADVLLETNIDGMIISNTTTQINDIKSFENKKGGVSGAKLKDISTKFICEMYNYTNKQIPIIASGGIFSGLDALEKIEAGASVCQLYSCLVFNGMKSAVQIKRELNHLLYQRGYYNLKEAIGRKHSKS

[5] = P. aeruginosa biofilm formation inhibitors, primary screen, strain PAO1, LB-PBS medium, absorbance 600 nm (AID 1176); further: test concentration not given here; details: P. aeruginosa PAO1 growth/biofilm, A600, 12 h; higher = more signal
[6] = S. cerevisiae RM11-1a growth modifiers, primary screen, strain RM11-1a, OD600, basal, 24 h (AID 1177); details: OD600, 24 h, higher = more signal, called active from +8 up or from −8 down;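 further: cultures grown under basal conditions with no added stressor; test concentration not given here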
[7] = E. coli acrAB mutant growth effects, primary screen, E. coli filamentation inducers, strain DRC39, OD650, 24 h (AID 1178); details: higher = more signal, called active from +8 up or from −8 down;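 further: growth measured as culture turbidity by optical density at 650 nm; test concentration not given here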
[8] = E. coli acrAB mutant growth effects, primary screen, E. coli filamentation inducers, strain DRC39, OD650, 48 h (AID 1179);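 further: screen aims at cell division blockers that make cells filament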; details: E. coli DRC39 delta-acrAB growth, higher = more signal, called active from +8 up or from −8 down
[9] = RPMI8226 myeloma cell viability, profiling panel, resazurin fluorescence, basal, 24 h, PK04 Diversity Set (AID 1180); details: higher = more signal;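 further: RPMI8826 multiple myeloma cell line at 5000 cells per well; test concentration not given here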
[10] = target: E3 ubiquitin-protein ligase XIAP (Homo sapiens) (UniProt P98170); assay: XIAP binders, primary screen, biophysical, small-molecule microarray, fluorescence 635 nm (AID 1181); details: small-molecule microarray binding, higher = more signal;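 further: score merges 667 nm emission and signal to noise over triplicate slides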
Chain of E3 ubiquitin-protein ligase XIAP (Homo sapiens) (P98170 whole entry, looked up): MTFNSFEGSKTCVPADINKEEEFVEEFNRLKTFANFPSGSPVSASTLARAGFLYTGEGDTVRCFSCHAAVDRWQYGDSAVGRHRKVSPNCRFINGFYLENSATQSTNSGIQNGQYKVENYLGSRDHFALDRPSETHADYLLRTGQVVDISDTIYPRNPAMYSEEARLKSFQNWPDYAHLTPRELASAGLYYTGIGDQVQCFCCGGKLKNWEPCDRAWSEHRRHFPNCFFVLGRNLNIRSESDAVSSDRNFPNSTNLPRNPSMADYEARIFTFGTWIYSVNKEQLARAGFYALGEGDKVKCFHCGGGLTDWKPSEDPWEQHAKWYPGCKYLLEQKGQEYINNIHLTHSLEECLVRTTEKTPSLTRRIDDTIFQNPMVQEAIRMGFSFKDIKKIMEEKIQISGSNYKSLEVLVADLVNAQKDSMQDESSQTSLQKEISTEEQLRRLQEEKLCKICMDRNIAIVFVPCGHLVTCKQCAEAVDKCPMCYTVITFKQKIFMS

SMILES | z-score [1] | z-score [2] | z-score [3] | composite z-score [4] | z-score [5] | z-score [6] | z-score [7] | z-score [8] | z-score [9] | composite z-score [10]
CCCNC(=O)OC[C@H]1O[C@H](CCON=C[C@@H](NS(=O)(=O)c2ccc(C)cc2)[C@H](C)C=CCC(=O)OC)C=C[C@@H]1Oc1ccc(OC)cc1 | -0.765 | 0.0177 (inactive) | 0.0958 (inactive) | 0.216 (inactive) | 0.311 (inactive) | -0.803 (inactive) | 0.101 (inactive) | -0.138 (inactive) | 0.732 | -0.207
CCOC(=O)CCN1C(=O)[C@H]2[C@H]3[C@H](O)[C@H](O)CC(=O)[C@@H]3CC[C@H]2C1=O | 1.09 | -0.375 (inactive) | 0.344 (inactive) | 0.462 (inactive) | -0.708 (inactive) | -0.405 (inactive) | -0.512 (inactive) | -0.897 (inactive) | 0.651 | 0.0408
COC(=O)[C@@H]1CC[C@H](C)[C@@H](c2ccc(C)cc2)N1C(=O)c1ccc(C=NO[C@@H](C)c2cc(-c3c(C)cc(C)cc3C)no2)cc1 | -0.726 | 1.36 (inactive) | -0.321 (inactive) | 0.502 (inactive) | -0.925 (inactive) | 0.378 (inactive) | 0.218 (inactive) | 1.04 (inactive) | 0.0524 | -0.238
CO[C@@H]1COC(=O)[C@@H]2CCCN2C(=O)[C@@H](C)COC(=O)CCC[C@H]1C | -0.668 | -0.482 (inactive) | -0.27 (inactive) | -1.47 (inactive) | -0.197 (inactive) | -2.66 (inactive) | -0.0549 (inactive) | -0.0609 (inactive) | -0.304 | 0.134
COC(=O)[C@H](C)NC(=O)CCC1CC(OC(=O)NCc2ccc3c(c2)OCO3)CC2(CCCC(COC(=O)NCCC(C)C)O2)O1 (stereo not given in full) | 0.506 | -0.43 (inactive) | -0.274 (inactive) | -0.558 (inactive) | -0.294 (inactive) | -0.774 (inactive) | 0.909 (inactive) | -0.804 (inactive) | 0.0961 | 0.0245
CCOC(=O)CCN1C(=O)[C@H]2[C@H]3[C@H](O)[C@H](O)CC(=NOCC=C(C)CCC=C(C)C)[C@@H]3CC[C@H]2C1=O | 0.046 | 0.448 (inactive) | -0.836 (inactive) | 0.69 (inactive) | 0.176 (inactive) | -0.839 (inactive) | -1.15 (inactive) | -0.209 (inactive) | -0.871 | 0.175
COC(=O)[C@H](C)NC(=O)CCC1CC(OC(=O)NCCc2ccc(F)cc2)CC2(CCCC(COC(=O)NCCOc3ccccc3)O2)O1 (stereo not given in full) | 0.0903 | 0.338 (inactive) | 0.177 (inactive) | -0.361 (inactive) | -0.0326 (inactive) | 0.127 (inactive) | 0.289 (inactive) | -0.451 (inactive) | -0.0199 | -0.114
C[C@@H]1C=CCC(=O)OC[C@H](C)C(=O)N[C@@H](Cc2ccccc2)C(=O)OC1 | -0.42 | -1.13 (inactive) | 0.489 (inactive) | -2.99 (inactive) | -0.355 (inactive) | -0.868 (inactive) | 0.0826 (inactive) | -0.0419 (inactive) | 0.394 | -0.0669
CON=C(C)CCN1CCc2nc(-c3ccccc3)c(-c3ccccc3)cc2C1 | 1.86 | -6.56 (inactive) | -0.217 (inactive) | -0.467 (inactive) | 0.958 (inactive) | 0.886 (inactive) | 0.83 (inactive) | -2.48 (inactive) | 1.14 | -0.0115
C=CC[C@@H]1C=C[C@H](ON=C(C)CCN2CCCCc3nc(C)c(C)cc32)[C@@H](CO)O1 | 0.162 | 0.399 (inactive) | -0.201 (inactive) | -0.923 (inactive) | 0.323 (inactive) | 0.334 (inactive) | -0.275 (inactive) | -0.681 (inactive) | -0.103 | 0.183
CCN1C(=O)[C@H]2[C@H]3[C@H](O)[C@H](O)CC(=NO[C@@H](C)c4cc(-c5c(C)cc(C)cc5C)no4)[C@@H]3CC[C@H]2C1=O | 0.0416 | -2.13 (inactive) | -0.69 (inactive) | -0.126 (inactive) | 0.0646 (inactive) | 0.0564 (inactive) | 0.767 (inactive) | 0.596 (inactive) | -0.835 | -0.102
O=C1C2=CC[C@H]3C(=O)N(C[C@@H]4CCCO4)C(=O)[C@H]3[C@H]2[C@H](O)[C@@H]2O[C@H]12 | -0.154 | -0.87 (inactive) | -4.71 (inactive) | -0.619 (inactive) | -0.343 (inactive) | -0.511 (inactive) | 0.0929 (inactive) | 0.424 (inactive) | -1.7 | 0.204
